Results filed as inconclusive are left out. The source made the active and inactive calls. Unless noted, calls follow the shape of the dose curve; as a rule, active = well fitted curve in the direction sought with a large enough effect in the repeat runs; inconclusive = weak or mixed curves; inactive = no such curve, though single readings can be large; an effect the other way counts as inactive or inconclusive.
Tests used:
[1] = qHTS assay for small molecule agonists of the p53 signaling pathway - cell viability (AID 651633; calls by dose curve;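 also: p53RE-bla HCT reporter cells with a stable beta-lactamase p53 reporter; nearly all actives have a fitted effect of over 30% in size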); conditions: p53RE-bla HCT-116 viability, ATP luminescence, 16 h; series mostly up to 83.3 µM
Summary of the method: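 p53RE-bla cells were treated with compound for 16 hours at 37 C. Cytotoxicity was then measured as CellTiter-Glo luminescence after 30 min at room temperature.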

[2] = qHTS assay for small molecules that induce genotoxicity in human embryonic kidney cells expressing luciferase-tagged ATAD5 - cell viability (AID 651634; calls by dose curve; also: nearly all actives have a fitted effect of over 25% in size); conditions: HEK293T ATAD5-luc cells viability, CellTiter-Fluor, 15.5 h; series mostly up to 83.3 µM
Summary of the method: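 Seeding of 2,000 HEK293T ATAD5-luciferase cells per well preceded pin-tool compound transfer. Plates sat 15.5 hr at 37C under 5% CO2, then fluorescence was read after 30 min with CellTiter-Fluor.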

[3] = qHTS assay for small molecule disruptors of the mitochondrial membrane potential - cell viability (AID 720634; calls by dose curve;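 also: human HepG2 liver cancer cells; nearly all actives have a fitted effect of over 20% in size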); conditions: HepG2 viability, ATP luminescence (CellTiter-Glo), 1 h; series mostly up to 83.2 µM
Summary of the method: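 Measuring cytotoxicity alongside mitochondrial potential, the screen quantified ATP by luminescence in HepG2 cells after 1 hr compound incubation and a 30 min room-temperature CellTiter-Glo step.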

[4] = qHTS assay for small molecule disruptors of the mitochondrial membrane potential (AID 720635); conditions: HepG2 mitochondrial membrane potential, Mito-MPS dye ratio; series mostly up to 83.2 µM; also: potency is read from the fitted curve at half-maximal effect
Summary of the method: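 HepG2 cells exposed to compound 1 hr at 37C, then Mito-MPS dye 30 min. Ratio read of aggregate (540/590 nm) versus monomer (490/535 nm) fluorescence.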

[5] = qHTS assay to test for compound auto fluorescence at 590 nm (red) in HepG2 cells (AID 720674); conditions: HepG2 autofluorescence, red 540/590 nm, 1 h; series mostly up to 91.3 µM
Summary of the method: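 Seeding: 2,000 HepG2 cells/well, MEM/10% FBS, overnight 37 C. Dosing: compound vs DMSO. Incubation: 1 hr, 37 C, 5% CO2. Read: fluorescence 540 ex/590 em, Rose Bengal sodium as red reference.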

[6] = qHTS assay to test for compound auto fluorescence at 535 nm (green) in HepG2 cells (AID 720675); conditions: green autofluorescence 485/535 nm, 1 h; series mostly up to 91.3 µM
[7] = qHTS assay to test for compound auto fluorescence at 460 nm (blue) in HEK293 cells (AID 720678); conditions: blue autofluorescence 405/460 nm; series mostly up to 91.3 µM
Summary of the method: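 After cell attachment (4-5 hr, 37C), compounds were pinned onto HEK293 monolayers in 10% dialyzed FBS medium. The blue channel (405/460 nm) was read following overnight culture. Equivalency was calculated against triamterene.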

[8] = qHTS assay to test for compound auto fluorescence at 590 nm (red) in HEK293 cells (AID 720679); conditions: red autofluorescence 540/590 nm; series mostly up to 91.3 µM
Summary of the method: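 Plates of HEK293 cells (10% dialyzed FBS) are treated with 23 nL compound or DMSO vehicle after a 4-5 hr attachment period, incubated overnight at 37C, and read for red fluorescence at 540/590nm.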

[9] = qHTS assay to test for compound auto fluorescence at 535 nm (green) in HEK293 cells (AID 720680); conditions: green autofluorescence 485/535 nm; series mostly up to 91.3 µM
[10] = qHTS assay to test for compound auto fluorescence at 460 nm (blue) in HEK293 cell free culture (AID 720681); conditions: cell-free medium, autofluorescence 405/460 nm (blue); series mostly up to 91.3 µM
Summary of the method: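 Compounds were added to cell-free DMEM with 10% FBS and fluorescence read directly. The blue channel used 405 nm excitation and 460 nm emission, with triamterene as the reference fluorophore.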

[11] = qHTS assay to test for compound auto fluorescence at 535 nm (green) in HEK293 cell free culture (AID 720682); conditions: cell-free medium, green autofluorescence 485/535 nm, stronger effect = higher value; series mostly up to 91.3 µM
Summary of the method: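 Measurement is a direct plate read of green fluorescence (485 nm in, 535 nm out) after compound addition to serum-supplemented DMEM lacking cells, with fluorescein used to express intensities.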

[12] = qHTS assay to test for compound auto fluorescence at 590 nm (red) in HEK293 cell free culture (AID 720683); conditions: cell-free medium autofluorescence, Ex540/Em590 red; series mostly up to 91.3 µM
Summary of the method: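 Cell-free wells of DMEM with 10% FBS received compound, and intrinsic fluorescence was read at excitation/emission 540/590 nm. Values expressed as equivalence to Rose Bengal sodium.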

[13] = qHTS assay to test for compound auto fluorescence at 460 nm (blue) in HepG2 cell free culture (AID 720685); conditions: Cell-free culture medium, blue autofluorescence 405/460 nm; series mostly up to 91.3 µM
Summary of the method: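 Compound (23 nL) or DMSO pinned into cell-free MEM with 10% FBS; blue fluorescence read at 405/460 nm excitation/emission, expressed as auto-fluorescence equivalency to triamterene.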

[14] = qHTS assay to test for compound auto fluorescence at 535 nm (green) in HepG2 cell free culture (AID 720686); conditions: Cell-free medium, green autofluorescence 485/535 nm; series mostly up to 91.3 µM
[15] = qHTS assay to test for compound auto fluorescence at 460 nm (blue) in HepG2 cells (AID 720687); conditions: autofluorescence 405/460 nm, 1 h; series mostly up to 91.3 µM
Summary of the method: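 HepG2 cells in MEM with 10% FBS, attached overnight at 37 C, were exposed to compound or DMSO for 1 hr at 37 C, 5% CO2. Blue fluorescence was read at 405/460 nm, with triamterene as reference fluorophore.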

[16] = biological target: Glucocorticoid receptor (Homo sapiens) (UniProt P04150); assay: qHTS assay to identify small molecule agonists of the glucocorticoid receptor (GR) signaling pathway (AID 720691; active = well fitted activation curve with a large enough effect in the signal ratio in the repeat runs, not every such curve was filed as active; the % refers to the signal ratio); conditions: GR-bla HeLa, beta-lactamase reporter ratio, 18 h; series mostly up to 62.4 µM
Glucocorticoid receptor (Homo sapiens), sequence (P04150 whole entry, looked up): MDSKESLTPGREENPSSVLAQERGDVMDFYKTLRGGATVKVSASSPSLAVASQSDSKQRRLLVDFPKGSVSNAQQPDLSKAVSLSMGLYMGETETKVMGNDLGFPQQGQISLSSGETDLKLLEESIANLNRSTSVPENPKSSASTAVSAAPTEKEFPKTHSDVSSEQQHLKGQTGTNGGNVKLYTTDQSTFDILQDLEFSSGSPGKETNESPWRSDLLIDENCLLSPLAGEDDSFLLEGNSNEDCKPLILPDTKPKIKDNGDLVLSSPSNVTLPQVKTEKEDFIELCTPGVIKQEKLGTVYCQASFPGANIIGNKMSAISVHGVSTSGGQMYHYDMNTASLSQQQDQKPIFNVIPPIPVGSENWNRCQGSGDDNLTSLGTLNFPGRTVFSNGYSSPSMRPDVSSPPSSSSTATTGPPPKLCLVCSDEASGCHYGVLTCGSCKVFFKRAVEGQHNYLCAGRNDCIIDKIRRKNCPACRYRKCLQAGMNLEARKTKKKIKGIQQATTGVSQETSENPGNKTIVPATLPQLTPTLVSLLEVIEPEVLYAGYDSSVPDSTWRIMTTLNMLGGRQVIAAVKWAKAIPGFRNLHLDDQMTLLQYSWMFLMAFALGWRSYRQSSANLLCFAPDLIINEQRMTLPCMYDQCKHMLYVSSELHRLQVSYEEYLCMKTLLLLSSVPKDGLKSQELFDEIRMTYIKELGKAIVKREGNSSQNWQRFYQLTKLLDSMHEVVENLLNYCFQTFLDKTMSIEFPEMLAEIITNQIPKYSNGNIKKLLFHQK
Summary of the method: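 Reporter read-out: fluorescence intensity following 2 h room-temperature LiveBLAzer B/G FRET substrate loading. Prior step: GR-bla HeLa cells held 4 h, then treated 18 h at 37 C.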

[17] = biological target: Glucocorticoid receptor (Homo sapiens) (UniProt P04150); assay: qHTS assay to identify small molecule antagonists of the glucocorticoid receptor (GR) signaling pathway (AID 720692; active = well fitted inhibition curve with a large enough effect in the signal ratio in the repeat runs, not every such curve was filed as active; the % refers to the signal ratio); conditions: GR-bla HeLa, beta-lactamase FRET ratio, dexamethasone-stimulated, 18 h; series mostly up to 58.5 µM
Summary of the method: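 Dexamethasone (5 nM final) stimulated a stably integrated GRE-beta-lactamase reporter in HeLa cells during 18 h co-incubation with compounds; signal was quantified as fluorescence intensity of B/G FRET substrate after 2 h.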

[18] = qHTS assay for small molecules that induce genotoxicity in human embryonic kidney cells expressing luciferase-tagged ATAD5 (AID 651632); conditions: HEK293T ATAD5-luciferase induction, 16 h; series mostly up to 83.3 µM; also: nearly all actives have a fitted effect of over 15% in size
Summary of the method: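 Reporter cells (HEK293T) express luciferase-tagged ATAD5, a protein that accumulates after DNA damage. Treat 16 hr at 37C/5% CO2, add Amplite, wait 30 min at RT, and read luminescence.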

[19] = qHTS assay to test for compound auto fluorescence at 590 nm (red) in HepG2 cell free culture (AID 720684); conditions: cell-free medium autofluorescence, red 540/590 nm; series mostly up to 91.3 µM
Summary of the method: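 Compound was pinned into wells holding MEM with 10% FBS and no cells, and red fluorescence was read at Ex/Em 540/590 nm. Signal is expressed as auto fluorescence equivalency relative to Rose Bengal sodium.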
% is scaled to controls: 0 for no effect and ±100 for the full control effect.

C[C@H]1[C@H](NC(=O)/C(=N/OC(C)(C)C(=O)O)c2csc(N)n2)C(=O)N1S(=O)(=O)O (stereo in doubt)
inactive: Potency [1] | Potency [2] | outcome [3] | Potency [4] | fluorescence, relative to Rose Bengal [5] -0.264% [at 18.6 µM] | fluorescence, % of fluorescein control [6] -0.201% [at 18.6 µM] | fluorescence, % of triamterene [7] 0.218% [at 18.6 µM] | fluorescence, % of fluorescent control [8] 0.181% [at 18.6 µM] | fluorescence, % of fluorescein [9] 0.0034% [at 18.6 µM] | fluorescence, % of fluorescent control [10] 0.0562% [at 18.6 µM] | activity change [11] 0.008% [at 18.6 µM] | fluorescence, % of fluorescent control [12] 0.271% [at 18.6 µM] | fluorescence, % of fluorescent control [13] 0.104% [at 18.6 µM] | fluorescence, % of fluorescein control [14] 0.102% [at 18.6 µM] | fluorescence, % of fluorescent control [15] 0.0116% [at 18.6 µM] | Potency [16] | Potency [17]

CC[N+](CC)(CC(=O)Nc1c(C)cccc1C)Cc1ccccc1 (tested in a mixture with another compound)
inactive: Potency [18] | Potency [1] | Potency [2] | outcome [3] | outcome [5] | outcome [8] | outcome [9] | outcome [10] | outcome [11] | outcome [12] | outcome [19] | outcome [13] | outcome [14] | outcome [15]

CC(CO)(CO)[N+](=O)[O-]
inactive: Potency [18] | Potency [1] | Potency [2] | outcome [3] | outcome [5] | outcome [7] | outcome [8] | outcome [9] | outcome [11] | outcome [12] | outcome [19] | outcome [13] | outcome [15] | Potency [16]

CC(C)c1ccc2ncccc2c1
inactive: Potency [18] | Potency [2] | outcome [3] | outcome [5] | outcome [7] | outcome [8] | outcome [9] | outcome [10] | outcome [11] | outcome [12] | outcome [19] | outcome [13] | outcome [14] | outcome [15]

CC1=NN(c2cccc(S(=O)(=O)O)c2)C(=O)C1
inactive: Potency [18] | Potency [2] | outcome [3] | outcome [5] | outcome [7] | outcome [8] | outcome [9] | outcome [11] | outcome [12] | outcome [19] | outcome [13] | outcome [14] | outcome [15] | Potency [16] | Potency [17]

Cc1c(N)c(=O)n(-c2ccccc2)n1C
inactive: Potency [1] | Potency [2] | outcome [3] | fluorescence, relative to Rose Bengal [5] -0.0352% [at 18.6 µM] | fluorescence, % of triamterene [7] 0.0036% [at 18.6 µM] | fluorescence, % of fluorescent control [8] 0.258% [at 18.6 µM] | fluorescence, % of fluorescent control [10] 0.0935% [at 18.6 µM] | fluorescence, % of fluorescent control [12] 0.419% [at 18.6 µM] | fluorescence, % of Rose Bengal [19] 0.0086% [at 18.6 µM] | fluorescence, % of fluorescent control [13] -0.0617% [at 18.6 µM] | fluorescence, % of fluorescein control [14] -0.0689% [at 18.6 µM] | fluorescence, % of fluorescent control [15] -0.0556% [at 18.6 µM] | Potency [16] | Potency [17]

Nc1ccn([C@@H]2O[C@H](CO)[C@@H](O)C2O)c(=O)n1 (some centres undefined)
inactive: Potency [18] | Potency [1] | Potency [2] | outcome [5] | outcome [6] | outcome [8] | outcome [10] | outcome [11] | outcome [12] | outcome [19] | outcome [13] | outcome [14] | outcome [15] | Potency [16]

CCCCc1ccc2c(n1)[C@@H](c1ccc(OC)cc1C[C@H](C)C(=O)O)[C@H](C(=O)O)[C@H]2c1ccc2c(c1)OCO2
inactive: Potency [18] | Potency [1] | outcome [5] | outcome [6] | outcome [7] | outcome [8] | outcome [9] | outcome [10] | outcome [11] | outcome [12] | outcome [13] | outcome [14] | outcome [15] | Potency [16] | Potency [17]

CNC(=O)Nc1ccc(Cl)c(Cl)c1
inactive: Potency [18] | Potency [1] | Potency [2] | outcome [5] | outcome [6] | outcome [7] | outcome [8] | outcome [9] | outcome [11] | outcome [12] | outcome [19] | outcome [13] | outcome [14] | outcome [15] | Potency [16]

FB(F)F
inactive: Potency [18] | Potency [1] | outcome [3] | outcome [5] | outcome [6] | outcome [7] | outcome [8] | outcome [9] | outcome [10] | outcome [11] | outcome [12] | outcome [19] | outcome [13] | outcome [14] | outcome [15] | Potency [16] | Potency [17]

O=C(c1ccccc1O)c1ccccc1O
active: Potency [4] 12.1 µM
inactive: Potency [18] | Potency [2] | outcome [3] | outcome [5] | outcome [7] | outcome [8] | outcome [10] | outcome [11] | outcome [12] | outcome [19] | outcome [13] | outcome [14] | outcome [15] | Potency [17]

CC(C)(N)C#N
inactive: Potency [18] | Potency [1] | Potency [2] | outcome [3] | outcome [5] | outcome [7] | outcome [8] | outcome [9] | outcome [10] | outcome [11] | outcome [12] | outcome [19] | outcome [13] | outcome [15] | Potency [16]

CCCCOC(=O)CCC(C)=O
inactive: Potency [18] | Potency [1] | Potency [2] | outcome [3] | outcome [5] | outcome [7] | outcome [8] | outcome [10] | outcome [12] | outcome [19] | outcome [13] | outcome [14] | outcome [15] | Potency [16] | Potency [17]

COc1cccc(OC)c1C(=O)N[C@@H]1C(=O)N2[C@@H]1SC(C)(C)[C@@H]2C(=O)O
inactive: Potency [18] | Potency [1] | Potency [2] | outcome [3] | outcome [5] | outcome [6] | outcome [8] | outcome [9] | outcome [10] | outcome [11] | outcome [12] | outcome [19] | outcome [13] | outcome [14] | outcome [15] | Potency [16] | Potency [17]

CN1CCC(=C2c3ccccc3CCc3cccnc32)CC1
inactive: Potency [18] | outcome [3] | outcome [5] | outcome [6] | outcome [7] | outcome [8] | outcome [9] | outcome [11] | outcome [12] | outcome [19] | outcome [13] | outcome [14] | outcome [15]

From PubChem BioAssay (Tox21)
